Test results taken from PubChem BioAssay (Tox21).
Where “and” joins values, the source holds several entries; their conditions need not be identical. Equal values may be shown once. Inconclusive results are not listed. A call without a number means that no potency is given here. Calls of active or inactive are those of the source. Calls come from the whole dose curve.

What follows are compounds tested against Thyrotropin receptor (Homo sapiens) (UniProt P16473) (assay: qHTS assay to identify small molecule agonists of the thyroid stimulating hormone receptor (TSHR) signaling pathway (AID 1224843; note: nearly all actives have a fitted effect of over 45% in size)). Conditions: TSHR-HEK293 cells, cAMP HTRF, agonist mode, 30 min; series mostly up to 92.4 µM.
From the text: National Center for Advancing Translational Sciences [NCATS]
NIH Chemical Genomics Center [NCGC]
U.S. Environmental Protection Agency [EPA]
National Institutes of Environmental Health Sciences [NIEHS]
National Toxicology Program [NTP]
U.S. Food and Drug Administration [FDA]
TSHR is the receptor for thyrotropin (thyroid stimulating hormone or TSH), a member of the glycoprotein hormone family. TSH is released by the anterior pituitary gland and is the main regulator of thyroid gland growth and development. Upon binding circulating thyrotropin, a G-protein signal cascade activates adenylyl cyclase and […] cAMP concentration is increased. cAMP is a key second messenger involved extensively in cellular signal transduction pathways associated with the majority of G-protein coupled receptors (GPCRs). The activation of these GPCRs by neurotransmitters, lipids, nucleotides, peptides and hormones results in the activation or the inhibition of plasma membrane-bound adenylate cyclase through heterotrimeric G-proteins. A cell-based TSHR assay was used to screen the Tox21 10K library for compounds that can modulate TSHR in agonist mode.
Tox21 Assay Protocol Summary:
TSHR-Hek293 cells were dispensed at 800 cells/4uL/well in 1536-well white plates using a Multidrop dispenser. […] The plates were incubated at room temperature for 30 min. 2.5 ul/well of cAMP-d2 and 2.5ul/well of anti-cAMP-cryptate was added respectively into the assay plates using a Flying Reagent Dispenser. After 1 hr incubation at room temperature, the fluorescence intensity in the plates was measured using an Envision plate reader. Each test compound was measured at 15 concentrations and in triplicates.
Potency is the fitted concentration of half-maximal effect.

Sequence of Thyrotropin receptor (Homo sapiens) (P16473 whole entry, looked up): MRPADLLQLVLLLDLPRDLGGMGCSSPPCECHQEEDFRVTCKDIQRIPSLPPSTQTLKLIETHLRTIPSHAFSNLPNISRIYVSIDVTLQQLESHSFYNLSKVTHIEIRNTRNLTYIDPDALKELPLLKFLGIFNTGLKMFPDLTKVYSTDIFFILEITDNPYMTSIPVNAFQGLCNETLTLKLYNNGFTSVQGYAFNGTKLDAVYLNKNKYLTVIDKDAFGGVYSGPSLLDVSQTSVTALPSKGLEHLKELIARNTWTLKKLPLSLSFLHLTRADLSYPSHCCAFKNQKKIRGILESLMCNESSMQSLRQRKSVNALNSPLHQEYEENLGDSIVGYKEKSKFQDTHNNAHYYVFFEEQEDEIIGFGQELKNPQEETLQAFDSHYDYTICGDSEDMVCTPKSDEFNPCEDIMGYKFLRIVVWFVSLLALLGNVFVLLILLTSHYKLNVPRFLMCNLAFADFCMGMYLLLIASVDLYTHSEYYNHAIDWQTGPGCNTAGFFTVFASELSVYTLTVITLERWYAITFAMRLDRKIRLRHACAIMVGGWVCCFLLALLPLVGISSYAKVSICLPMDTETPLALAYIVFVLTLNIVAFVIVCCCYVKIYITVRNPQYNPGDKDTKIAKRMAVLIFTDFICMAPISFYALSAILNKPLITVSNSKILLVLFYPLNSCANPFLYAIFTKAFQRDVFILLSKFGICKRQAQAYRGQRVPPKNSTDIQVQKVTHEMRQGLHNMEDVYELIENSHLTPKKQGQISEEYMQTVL

| Compound | Potency |
| --- | --- |
| COP(=O)(OC)Oc1ccc([N+](=O)[O-])cc1 | inactive |
| BrCCCBr | inactive |
| CCN(CC)Cc1nccn1-c1ccc([N+](=O)[O-])cc1C(=O)c1ccccc1Cl | inactive |
| ClC(Cl)C(Cl)(Cl)Cl | inactive |
| CN=C=O | inactive |
| CC(O)C(=O)[O][Hg][c]1ccccc1 (stereo not given) | 2.43 µM (active) |
| COc1ccc2[nH]cc(CCN(C(C)C)C(C)C)c2c1 | inactive |
| C[C@]12CC[C@H]3[C@@H](CCC4=CC(=O)CC[C@@H]43)[C@@H]1CC[C@@H]2OC(=O)CCc1ccco1 | inactive |
| ClSC(Cl)(Cl)Cl | inactive |
| COc1ccc(Cc2nccc3cc(OC)c(OC)cc23)cc1OC | 9.44 µM (active) |
| CC(Cc1ccc(O)cc1)NCC(O)c1cc(O)cc(O)c1 (stereo not given) | 0.841 µM (active) |
| Nc1ccc(N=Nc2ccccc2)cc1 | inactive |
| CCN(CC)C(=S)S | inactive |
| CNC(=O)CSP(=O)(OC)OC | inactive |
| O=Cc1ccccc1 | inactive |
| Nc1nc(N)c(N)c(N)n1 | inactive |
| ClC1=C(Cl)[C@]2(Cl)[C@H]3[C@H]([C@@H]4C=C[C@H]3C4)[C@@]1(Cl)C2(Cl)Cl | 19.3 µM (active) and 13.7 µM (active) |
| N#Cc1ccc(N(CC(N)=O)CC(F)(F)F)cc1C(F)(F)F | inactive |
| COP(=S)(OC)Oc1ccc([N+](=O)[O-])c(C)c1 | inactive |
| COc1c2c(cc3c1OCO3)CCN(C)C2 | inactive |

| Compound | Potency |
| --- | --- |
| CCOP(=O)(OCC)Oc1nc(Cl)c(Cl)cc1Cl | inactive |
| COC(=O)C(C)N(C(=O)c1ccco1)c1c(C)cccc1C (stereo not given) | inactive |
| COc1ccc2c(c1OC)C(=O)O[C@@H]2[C@H]1c2cc3c(cc2CCN1C)OCO3 | inactive |
| ClCBr | inactive |
| Cc1ccccc1OP(=O)(Oc1ccccc1C)Oc1ccccc1C | inactive |
| O=[N+]([O-])c1ccc(CCl)cc1 | inactive |
| C=Cc1cccc(CCl)c1 | inactive |
| ClC1=C(Cl)[C@]2(Cl)[C@@H]3[C@H]4C[C@H]([C@@H]5O[C@H]45)[C@@H]3[C@@]1(Cl)C2(Cl)Cl | 4.32 µM (active) |
| C=CC(=C)C | inactive |
| Cc1nn(-c2cc(NS(C)(=O)=O)c(Cl)cc2Cl)c(=O)n1C(F)F | inactive |
| CCOC(=O)Cc1ccccc1 | inactive |
| Nc1ccccc1-c1ccccc1 | inactive |
| O=C(Cl)c1ccccc1F | inactive |
| C=CCOC(=O)c1ccccc1N | inactive |
| O=C(N[C@@H]1N=C(c2ccccc2F)c2cccc3c2N(CC3)C1=O)c1cc2ccccc2[nH]1 | inactive |
| CC(C)Br | inactive |
| CC1CN1 (stereo not given) | inactive |
| CCCCC(CC)COC(=O)c1ccccc1C(=O)OCC(CC)CCCC (stereo not given) | 3.86 µM (active) |
| C[N+]1(C)[C@@H]2CC[C@H]1CC(OC(=O)C(CO)c1ccccc1)C2 (stereo not given in full) | inactive |
| CCCCc1ccccc1 | inactive |
